Source: PubChem BioAssay (National Center for Advancing Translational Sciences (NCATS))
An excerpt weighted towards active compounds, which were near 1.2% of everything screened.
Tb PGK inh – inhibitors of T. brucei phosphoglycerate kinase; 380,000 compounds, 0.043% hits; Potency, µM (titrated, usually from 57.5 µM), for inactives: top-dose activity change, negative = inhibition, usual class: inhibitors; PGK/GAPDH coupled, Kinase-Glo luminescence, 60 min; P07378; also: potency is read from the fitted curve at half-maximal effect; nearly all actives have a fitted effect of over 60% in size
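Luminescent ATP detection (Kinase-Glo Plus) follows a 60-minute room-temperature incubation, with wells lacking PGK as controls. Buffer: 100 mM TEA (pH 7.6), 5 mM MgCl2, 0.01% Tween-20. Coupling enzyme GAPDH (100 nM final) supplies unstable 1,3-BPG in-well.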
KCNH2 3.1 block – KCNH2 3.1 (human) potassium channel inhibition | U2OS KCNH2 3.1, thallium flux FluxOr; hits give low values | AID 720553 | activity change, % (tested at about 1.8 µM) | 340,000 compounds, 0.95% hits;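 active = maximum activity change below -70%; inconclusive = maximum activity change from -70% to -50%; inactive = maximum activity change above -50%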;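 also: thallium influx rate constant from kinetic fluorescence after stimulation buffer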
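Steps: virus added to U2OS suspension (4 h, RT, dark); medium with 10% FBS added, cells plated, 37 C overnight; FluxOr/Red40 loading buffer 45 min RT; stimulation buffer, 2 min kinetic read; rate constant normalized.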
RGS4 inh – inhibitors of human regulator of G protein signaling 4; Potency, µM (highest dose often 114 µM), for the others: at the highest dose activity change, negative = inhibition, hits mostly inhibitors; 390,000 compounds, 0.039% hits; P49798; Transcreener GDP fluorescence polarization, RGS4-accelerated GTP hydrolysis; AID 504845; also: potency is read from the fitted curve at half-maximal effect; nearly all actives have a fitted effect of over 75% in size
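MLSMR compounds (23 nl, pin-transferred) preincubated 10 min at room temperature with a 500nM (2x) first reagent, then RGS4 at 900nM (2x) plus Transcreener GDP mix added; fluorescence polarization (620/688 nm) read before and after 90 min at 30 °C.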
Pin1 inhibitor – human Pin1 inhibition. Pin1 FP peptide displacement, HiFluor488, 10 min. Potency, µM (top dose mostly 115 µM), inactives show at the highest dose activity, negative = inhibition, most hits filed as inhibitors. 390,000 compounds, 0.009% hits. AID 504891; active = well fitted inhibition curve with a large enough effect in the polarisation, with a control signal flat, not every such curve was filed as active; inconclusive = small, poorly fitted or top-dose-only effect, or effect the other way, or a change in a side signal; inactive = no such curve, though single readings can be large or run the other way; the % refers to the polarisation; also: potency is read from the fitted curve at half-maximal effect
GCN5L2 inh – blocks human GCN5L2 histone acetyltransferase; GCN5L2 HAT assay, ThioGlo1 CoA-SH fluorescence; 390,000 compounds, 0.21% hits; Potency, µM (doses to about 58.9 µM), without a hit: at the highest dose activity change, negative = inhibition, actives largely listed as inhibitors; AID 504327; Q92830; also: potency is read from the fitted curve at half-maximal effect
Target sequence (Q92830 whole entry, looked up): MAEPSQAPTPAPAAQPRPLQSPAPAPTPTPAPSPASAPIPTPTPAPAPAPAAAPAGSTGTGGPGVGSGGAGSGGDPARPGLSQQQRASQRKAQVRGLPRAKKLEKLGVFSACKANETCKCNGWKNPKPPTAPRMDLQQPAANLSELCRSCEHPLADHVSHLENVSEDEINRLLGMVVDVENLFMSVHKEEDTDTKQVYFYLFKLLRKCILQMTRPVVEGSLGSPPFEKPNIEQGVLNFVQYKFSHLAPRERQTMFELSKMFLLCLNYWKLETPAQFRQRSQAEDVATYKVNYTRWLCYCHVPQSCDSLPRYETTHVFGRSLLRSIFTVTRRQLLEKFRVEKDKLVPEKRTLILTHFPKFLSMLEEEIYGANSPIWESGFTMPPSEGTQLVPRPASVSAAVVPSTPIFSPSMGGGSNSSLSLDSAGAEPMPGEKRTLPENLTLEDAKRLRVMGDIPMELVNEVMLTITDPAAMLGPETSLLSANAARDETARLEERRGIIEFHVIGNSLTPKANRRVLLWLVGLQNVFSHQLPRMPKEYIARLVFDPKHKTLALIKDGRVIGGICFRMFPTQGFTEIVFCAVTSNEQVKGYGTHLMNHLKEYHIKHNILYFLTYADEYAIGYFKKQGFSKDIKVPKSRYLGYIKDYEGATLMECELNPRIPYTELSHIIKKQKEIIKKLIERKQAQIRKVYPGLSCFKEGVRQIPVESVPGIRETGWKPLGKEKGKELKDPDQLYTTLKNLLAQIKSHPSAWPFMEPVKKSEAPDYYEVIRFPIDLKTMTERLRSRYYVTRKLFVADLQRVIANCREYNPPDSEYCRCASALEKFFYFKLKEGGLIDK
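GCN5L2 (20 nM) in 50mM HEPES pH 7.5, 0.1mM EDTA, 0.01% Tween-20 preincubated 15 min with compounds at room temperature. Reaction started with H3(1-25) 75uM, acetyl-CoA 70uM, ThioGlo1 50uM; CoA-thiol fluorescence (Ex340/Em540) read at 0 and 20 min.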
KCNH2 WT inh – blocks the wildtype human KCNH2 potassium channel | U2OS, BacMam KCNH2, thallium flux FluxOr; hits give low values | Q12809 | 340,000 compounds, 0.37% hits | activity change, % at 1.84 µM;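 active = maximum activity change below -70%; inconclusive = maximum activity change between -70% and -50%; inactive = maximum activity change above -50%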
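U2OS cells transduced with wild-type KCNH2 virus are loaded with FluxOr dye for 45 min, and thallium flux is measured in kinetic reads before and after stimulation buffer. Rate constants are normalized to DMSO controls.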
Starred values were filed as active, the others as inactive; i = inactive; ? = inconclusive; . = no result given; ! = not active in a repeat; [ ] = another dose, or the depositor's remark. Unless noted, calls follow the shape of the dose curve; as a rule, active = well fitted curve in the direction sought with a large enough effect; inconclusive = small, poorly fitted or top-dose-only effect, or another doubt; inactive = no such curve, though single readings can be large; an effect the other way counts as inactive or inconclusive. % is scaled to controls: 0 for no effect and ±100 for the full control effect.

SMILES	Tb PGK inh	KCNH2 3.1 block	RGS4 inh	Pin1 inhibitor	GCN5L2 inh	KCNH2 WT inh
COc1ccc(S(=O)(=O)N2CCCCC2)cc1NC(=O)Cc1cccs1	-1%	-76*	15%	9%	0%	-6
CC(=O)Nc1ccc(SCC(=O)c2cc(C)n(-c3ccccc3F)c2C)cc1	-7%	0	-32%	9%	-5%	-9
COc1ccc(CC(=O)NCc2nc3cccnc3n2Cc2ccc(F)cc2)cc1OC	-10%	.	-26%	6%	3%	.
Cn1c(=O)c2sccc2n(Cc2ccccc2)c1=O	i	-73*	-12%	-5%	-6%	-1
Cc1ccc(NC(=O)c2ncn(CC(=O)NCc3ccc4[nH]ccc4c3)n2)cc1C	3%	-30	0%	3%	-1%	-1
COc1ccc2c(c1)CCc1c(C(=O)Nc3c(C)nn(Cc4ccccc4)c3C)noc1-2	-5%	-71*	7%	29%	-1%	-6
CCCOc1ccc(NC(=O)CC2C(=O)N(c3cccc(OC)c3)C(=O)N2Cc2cccs2)cc1 (configuration not stated)	1%	.	-11%	?	-5%	.
COc1ccccc1C(=O)Nc1ccc(S(=O)(=O)Nc2nc(C)cc(C)n2)cc1	7%	.	12%	1%	-6%	.
O=C(CNC(=O)c1ccc2ccccc2c1)OC(C(=O)Nc1cc(C(F)(F)F)ccc1Cl)c1ccccc1 (configuration not stated)	.	.	.	12%	.	.
COc1ccc(Nc2nc(NCc3ccco3)nc(N/N=C/c3ccccc3F)n2)cc1	-2%	-97*	5%	48%	-9%	-23
COc1cc(CNCCSc2nnnn2C)ccc1OCc1ccc(C)cc1	-10%	.	6%	2%	-2%	.
O=C(Nc1cccc([N+](=O)[O-])c1)N1CCN(c2ccccc2)CC1	-5%	0	-22%	-2%	-15%	-5
CCCC(=O)Nc1nnc(SCc2cc(=O)c3ccc(C)cc3[nH]2)s1	7%	.	1%	4%	-4%	.
CCCCCC#CCC#CCC#CCC#CCCCC(=O)O	.	.	.	.	2.2µM*	.
COc1cc(/C=N/NC(=O)CCN2CCN(C(c3ccccc3)c3ccccc3)CC2)ccc1O	-4%	-106*	3%	0%	-6%	-43
CCOc1ccc(C(=O)Nc2c(C(=O)N3CCC(N4CCCCC4)CC3)oc3ccccc23)cc1	i	-28	7%	11%	4%	23
NC(=O)CC(NC(=O)Cc1ccc(Cl)cc1)c1ccc(NCC2CC2)c([N+](=O)[O-])c1 (configuration not stated)	i	-42	-21%	40%	-6%	-194*
COc1cccc(C(=O)O/N=C(\N)c2ccccn2)c1	14µM*	4	9%	-8%	-1%	-6
O=C(c1ccc(-c2ccc(Cl)cc2)o1)N1CCN(c2ccc([N+](=O)[O-])cc2Cl)CC1	-10%	-83*	-7%	25%	-5%	-5
COc1ccc(-c2ccc3ncnc(NCCc4cnc[nH]4)c3c2)cc1OC	.	.	.	3%	.	.
FC(F)(F)c1cccc(CN2CCC(c3cc(-c4cccs4)n[nH]3)CC2)c1	1%	-39	-3%	4%	-12%	9
Nc1ccc(-c2nc3ccccc3[nH]2)cc1	-2%	4	-12%	2%	3%	-3
OCC1(CCc2ccccc2)CCN(Cc2ccc(OC(F)F)cc2)CC1	7%	.	-6%	1%	-7%	-183*
O=C(Nc1ccn(-c2ccccc2)n1)c1ccc(S(=O)(=O)N2CCCCCC2)cc1	-4%	-84*	-19%	-2%	-9%	-29
Cc1ccc(CN2c3ccccc3S(=O)(=O)c3ccccc32)cc1	-9%	.	-3%	30%	2%	.
SMILES	Tb PGK inh	KCNH2 3.1 block	RGS4 inh	Pin1 inhibitor	GCN5L2 inh	KCNH2 WT inh
CC(=O)CN1Cc2ccccc2/C1=N\C(=O)Nc1ccccc1	i	-78*	7%	22%	-2%	0
CCc1nc2ccc(C(=O)NCc3ccc(OC)c(OC)c3)cc2nc1CC	-6%	.	0%	-3%	-4%	.
O=c1c2sc3ccccc3c2n(Cc2ccc(F)cc2)c(=O)n1Cc1ccccc1	-1%	.	10%	1%	20%	.
Cc1ccc(CN2CCN(Cc3c[nH]c4ccccc34)CC2CCO)o1 (configuration not stated)	-5%	-5	6%	0%	-2%	-2
CC(C)N(Cc1ccccc1)S(=O)(=O)c1ccc(N2CCCCS2(=O)=O)cc1	8%	.	20%	-8%	-4%	.
O=C(O)c1cccc(S(=O)(=O)N2CCN(S(=O)(=O)c3ccc4c(c3)OCCO4)CC2)c1	.	.	.	1%	.	.
CC(C)CN(C[C@@H](OP(=O)(O)O)[C@H](Cc1ccccc1)NC(=O)O[C@@H]1CCOC1)S(=O)(=O)c1ccc(N)cc1	.	.	.	.	-15%	.
COc1ccc(C(=O)Oc2cc(C(=S)N3CCOCC3)ccc2OC)cc1	-9%	-161*	-31%	-2%	-3%	-140*
O=C(CN1CCN(S(=O)(=O)N2CCCCCC2)CC1)Nc1ccc(Br)cc1	1%	?	-20%	-3%	-9%	-101*
CCOC(=O)c1c(N2C(=O)Nc3cc(Cl)c(Cl)cc3N2O)sc2c1CCCCC2	-5%	-7	-46%	54µM*	?	3
CCCSCCCNC(=O)c1cc2n(n1)CCCN(Cc1ccc(C)cc1)C2=O	-1%	.	-12%	0%	4%	.
COc1ccc(C2=CC(=O)C=CC2=O)cc1	.	.	.	.	13µM*	.
COc1ccccc1NC(=O)Nc1ccc(-n2ccc(C(F)(F)F)n2)cc1	-8%	-201*	-24%	?	-7%	-124*
CC1=C(c2ccc(F)cc2)S(=O)(=O)N=C1N1CCC(C(=O)NCCc2ccco2)CC1	.	.	-4%	?	-2%	.
CN(CC1CCCN(CCc2ccc(Cl)cc2)C1)C(=O)c1ccoc1 (configuration not stated)	i	?	-6%	1%	3%	-20
O=C(Nc1ccccc1Br)C(Cc1ccccc1)NS(=O)(=O)c1cccc2nsnc12 (configuration not stated)	i	.	-52%	13%	-8%	.
